Where “and” joins values, the source holds several entries; their conditions need not be identical. Equal values may be shown once. Inconclusive results are not listed. A structure can be active in one record and inactive in another. Calls of active or inactive are those of the source. The calls were made as follows, unless noted: active = hit-call score of the fitted dose curve at least 0.9, where 1 is the maximum; inconclusive = response in the unintended direction; inactive = score below 0.9.
Experiments:
[1] = system: frog Androgen Receptor (AR), gene 399456; assay: ATG_frAR_XSP2: Attagene TRANS-FACTORIAL Multi-Species (XSP2) HepG2 Assay for frog Androgen Receptor (AR) (AID 2283824);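 also: actives raise reporter signal above DMSO so AC50 reflects agonist-like induction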
Outline: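 HepG2 cells transiently transfected with GAL4-UAS reporter units and frog (Xenopus laevis) AR-Gal4 chimera; reporter mRNA measured 24 h after dosing by RT-PCR and capillary electrophoresis. Gain of signal fitted relative to DMSO baseline.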

[2] = system: frog Estrogen Receptor (ER2), gene 100174814; assay: ATG_frER2_XSP2: Attagene TRANS-FACTORIAL Multi-Species (XSP2) HepG2 Assay for frog Estrogen Receptor (ER2) (AID 2283828)
Outline: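 Human liver HepG2, transient MRTU transfection (TRANS format, exogenous NR–Gal4). 24 h cpd exposure. Total RNA → RT → PCR → FAM label → HpaI cut → CE. Positive direction vs DMSO.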

[3] = target: Peroxisome proliferator-activated receptor gamma (Homo sapiens) (UniProt P37231); assay: ATG_hPPARg_XSP2: Attagene TRANS-FACTORIAL Multi-Species (XSP2) HepG2 Assay for human Peroxisome Proliferator-activated Receptor gamma (PPARg) (AID 2283829);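 also: actives raise reporter mRNA above DMSO so AC50 reflects PPARg activation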
Chain of Peroxisome proliferator-activated receptor gamma (Homo sapiens) (P37231 whole entry, looked up, the tested form may be a part): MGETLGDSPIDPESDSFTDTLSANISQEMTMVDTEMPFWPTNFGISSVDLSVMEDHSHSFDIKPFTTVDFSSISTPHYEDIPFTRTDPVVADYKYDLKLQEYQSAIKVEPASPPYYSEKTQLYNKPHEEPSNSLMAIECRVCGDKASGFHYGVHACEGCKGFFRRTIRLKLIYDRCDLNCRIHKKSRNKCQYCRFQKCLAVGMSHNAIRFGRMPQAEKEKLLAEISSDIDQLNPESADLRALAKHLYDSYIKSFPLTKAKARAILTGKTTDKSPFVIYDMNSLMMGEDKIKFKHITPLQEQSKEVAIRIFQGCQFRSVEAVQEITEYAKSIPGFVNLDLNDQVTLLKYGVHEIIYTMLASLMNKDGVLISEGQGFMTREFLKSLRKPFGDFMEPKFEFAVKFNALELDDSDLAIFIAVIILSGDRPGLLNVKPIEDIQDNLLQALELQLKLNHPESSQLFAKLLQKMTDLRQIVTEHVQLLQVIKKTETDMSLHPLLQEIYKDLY
Outline: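 Transient MRTU transfection, HepG2; TRANS format (exogenous NR-Gal4 chimeras). 24 h chemical exposure with 3 nM 6-alpha-fluorotestosterone and 1.5 nM norgestrel present. Readout: reporter mRNA via RT-PCR/CE fluorescence, up-direction vs DMSO.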

[4] = target: mouse Peroxisome Proliferator-activated Receptor gamma (PPARg), Pparg (gene 19016) (UniProt P37238); assay: ATG_mPPARg_XSP2: Attagene TRANS-FACTORIAL Multi-Species (XSP2) HepG2 Assay for mouse Peroxisome Proliferator-activated Receptor gamma (PPARg) (AID 2283830);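 also: hits are gains in reporter mRNA above DMSO so AC50 marks activation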
Chain of mouse Peroxisome Proliferator-activated Receptor gamma (PPARg), Pparg (gene 19016) (P37238 whole entry, looked up, the tested form may be a part): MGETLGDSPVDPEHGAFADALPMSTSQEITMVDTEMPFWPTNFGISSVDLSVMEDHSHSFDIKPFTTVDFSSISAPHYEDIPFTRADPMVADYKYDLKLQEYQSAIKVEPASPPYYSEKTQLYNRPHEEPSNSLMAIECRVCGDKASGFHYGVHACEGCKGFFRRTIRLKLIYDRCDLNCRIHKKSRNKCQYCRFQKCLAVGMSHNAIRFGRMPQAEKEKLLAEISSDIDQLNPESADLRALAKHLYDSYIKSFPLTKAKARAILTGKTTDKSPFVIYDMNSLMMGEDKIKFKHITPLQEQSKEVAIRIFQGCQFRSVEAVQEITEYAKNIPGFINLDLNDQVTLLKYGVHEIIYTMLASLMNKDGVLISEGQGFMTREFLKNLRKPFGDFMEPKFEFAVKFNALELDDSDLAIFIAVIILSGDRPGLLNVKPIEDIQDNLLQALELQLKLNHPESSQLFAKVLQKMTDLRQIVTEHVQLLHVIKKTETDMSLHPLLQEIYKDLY
Outline: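 HepG2 cells transiently transfected with GAL4-UAS reporter units for chimeric NR-Gal4 proteins including mouse PPARg, exposed 24 h; medium contained 3 nM 6-alpha-fluorotestosterone and 1.5 nM norgestrel. Reporter mRNA quantified by RT-PCR, HpaI digestion and capillary electrophoresis, vs DMSO.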

[5] = target: Nuclear receptor subfamily 1 group I member 2 (Mus musculus) (UniProt O54915); assay: ATG_mPXR_XSP2: Attagene TRANS-FACTORIAL Multi-Species (XSP1) HepG2 Assay for mouse Pregnane X Receptor (PXR) (AID 2283831)
Chain of Nuclear receptor subfamily 1 group I member 2 (Mus musculus) (O54915 whole entry, looked up, the tested form may be a part): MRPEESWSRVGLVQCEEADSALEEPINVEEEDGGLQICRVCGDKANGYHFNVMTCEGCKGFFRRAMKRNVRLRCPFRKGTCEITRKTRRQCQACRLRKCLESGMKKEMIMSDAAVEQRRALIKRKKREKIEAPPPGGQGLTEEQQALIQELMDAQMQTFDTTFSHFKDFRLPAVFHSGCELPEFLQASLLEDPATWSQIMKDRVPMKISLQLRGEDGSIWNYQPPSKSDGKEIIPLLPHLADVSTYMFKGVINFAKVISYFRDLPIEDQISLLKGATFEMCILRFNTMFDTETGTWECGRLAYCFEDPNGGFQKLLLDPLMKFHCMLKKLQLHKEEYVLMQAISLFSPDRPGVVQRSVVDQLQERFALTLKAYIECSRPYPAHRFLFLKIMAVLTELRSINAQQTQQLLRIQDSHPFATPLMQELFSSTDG
Outline: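 Transient HepG2 transfection, multiplexed GAL4-UAS reporters, NR-GAL4 chimeras. 24 h compound exposure. Readout: reporter mRNA, RT-PCR, fluorescent capillary electrophoresis; positive direction vs DMSO baseline.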

[6] = system: zebrafish Peroxisome Proliferator-activated Receptor gamma (PPARg), gene 557037; assay: ATG_zfPPARg_XSP2: Attagene TRANS-FACTORIAL Multi-Species (XSP2) HepG2 Assay for zebrafish Peroxisome Proliferator-activated Receptor gamma (PPARg) (AID 2283833);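 also: actives increase reporter signal over DMSO so AC50 reflects activation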
Outline: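 Transfect HepG2 with multiplexed GAL4-UAS reporter constructs; dose chemical 24 h; isolate RNA, reverse-transcribe, PCR-amplify, label and digest reporter products; resolve by capillary electrophoresis. Activity taken as increase over DMSO.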

[7] = system: turtle Thyroid Hormone Receptor, alpha (TRa), gene 101949057; assay: ATG_trTRa_XSP2: Attagene TRANS-FACTORIAL Multi-Species (XSP1) HepG2 Assay for turtle Thyroid Hormone Receptor, alpha (TRa) (AID 2283834);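 also: hits raise reporter mRNA over the DMSO baseline so AC50 marks activators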
Outline: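 Readout: reporter mRNA induction, fluorescence after RT-PCR, HpaI digestion and capillary electrophoresis. Transiently transfected HepG2, exogenous NR-Gal4 chimera driving GAL4-UAS reporter, 24 h compound exposure. Activity fitted upward relative to DMSO baseline.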

[8] = ATG_M_61_XSP2: Attagene TRANS-FACTORIAL Multi-Species (XSP2) HepG2 Assay for M61 Transcription Factor (Internal Marker) (AID 2283835; active = hit-call score of the fitted dose curve at least 0.9, where 1 is the maximum; inactive = score below 0.9;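 also: reporter mRNA of an internal background marker read by RT-PCR and capillary electrophoresis; active means a rise in signal above the DMSO baseline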)
Outline: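 HepG2 cells transiently transfected with multiple GAL4-UAS reporter units; 3 nM 6-alpha-fluorotestosterone and 1.5 nM norgestrel present to stimulate androgen receptor. After 24 h compound exposure, reporter mRNA measured by RT-PCR and capillary electrophoresis fluorescence, gain-of-signal versus DMSO baseline.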

[9] = system: zebrafish Androgen Receptor (AR), gene 100005148; assay: ATG_zfAR_XSP2: Attagene TRANS-FACTORIAL Multi-Species (XSP2) HepG2 Assay for zebrafish Androgen Receptor (AR) (AID 2283825);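 also: hits raise reporter mRNA above DMSO so AC50 reflects agonist-type gain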
Experimental: ATG_XSP2_multi-species_TRANS is a cell-based, multiplexed assay created by modifying the existing Attagene TRANS-FACTORIAL system to include a panel of nuclear receptors from some or all the following species: human (Homo sapiens), mouse (Mus musculus), frog (Xenopus laevis), zebrafish (Danio rerio), chicken (Gallus gallus), and turtle (Chrysemys picta). The ECOTOX-FACTORIAL format uses HepG2, a human liver cell line, with measurements taken at 24 hours after chemical dosing in a 24-well plate. Xsp2 included 3 nM 6-alpha-fluorotestosterone and 1.5 nM norgestrel to stimulate the androgen receptor.ATG_zfAR_XSP2 is one of 29 assay components measured or calculated from the ATG_XSP2_multi-species_TRANS assay. It is designed to make measurements of mRNA induction, a form of inducible reporter, as detected with fluorescence intensity signals by Reverse transcription polymerase chain reaction (RT-PCR) and Capillary electrophoresis technology.The assay endpoint ATG_zfAR_XSP2 was analyzed in the positive analysis fitting direction relative to DMSO as the negative control and baseline of activity. […] Furthermore, this assay endpoint can be referred to as a primary readout, because this assay has produced multiple assay endpoints where this one serves a reporter gene function. […]

[10] = target: zebrafish Thyroid Hormone Receptor alpha (TRa), thraa (gene 30670) (UniProt Q98867); assay: ATG_zfTRa_XSP2: Attagene TRANS-FACTORIAL Multi-Species (XSP1) HepG2 Assay for zebrafish Thyroid Hormone Receptor alpha (TRa) (AID 2283832);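 also: actives raise zebrafish TRa-Gal4 reporter transcript above DMSO baseline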
Chain of zebrafish Thyroid Hormone Receptor alpha (TRa), thraa (gene 30670) (Q98867 whole entry, looked up, the tested form may be a part): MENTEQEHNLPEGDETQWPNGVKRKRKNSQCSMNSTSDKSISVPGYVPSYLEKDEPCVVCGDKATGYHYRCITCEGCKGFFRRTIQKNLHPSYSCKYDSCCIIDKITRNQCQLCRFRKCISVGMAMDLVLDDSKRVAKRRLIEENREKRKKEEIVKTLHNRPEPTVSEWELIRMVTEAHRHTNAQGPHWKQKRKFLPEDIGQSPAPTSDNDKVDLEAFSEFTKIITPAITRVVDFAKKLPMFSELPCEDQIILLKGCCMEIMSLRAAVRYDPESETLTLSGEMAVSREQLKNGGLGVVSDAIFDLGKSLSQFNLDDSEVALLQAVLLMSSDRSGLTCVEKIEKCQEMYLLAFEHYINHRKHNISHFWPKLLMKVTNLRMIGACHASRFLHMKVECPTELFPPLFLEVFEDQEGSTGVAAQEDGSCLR
Outline: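 Chimeric receptor-Gal4 activity was assessed in transfected human liver HepG2 cells 24 h after dosing, using reporter transcript levels detected by RT-PCR and capillary electrophoresis. DMSO served as baseline.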

Measured: AC50

CCCCCCCCCCCCN
active: [2] 55.1 µM | [3] 30 µM and 11.9 µM | [4] 46.2 µM and 37.7 µM
inactive: [1] | [5] | [6] | [7]

CN(CCOc1ccc(CC2SC(=O)NC2=O)cc1)c1ccccn1 (configuration not stated)
inactive: [2] | [6] | [8]

O=C(Oc1ccccc1)c1ccc(O)cc1
inactive: [1] | [9] | [3] | [4] | [10] | [6] | [7]
active: [2] 72.4 µM and 4.8 µM | [3] 100 µM | [4] 68.1 µM | [5] 33.2 µM

O=c1cc(-c2ccccc2)oc2cc(O)cc(O)c12
inactive: [1] | [10] | [6] | [7] | [8]
active: [1] 1.19 µM | [2] 4.67 µM and 2.26 µM | [4] 7.92 µM and 1.57 µM | [5] 12.3 µM and 25.9 µM

CN(C)C(=N)N=C(N)N
not listed: [1] | [5] | [8]
inactive: all other assays above
